Reference: the supplement of paper PMC11732987, “Enantioselective OTUD7B fragment discovery through chemoproteomics screening and high-throughput optimisation” (Communications Chemistry, 2025)

Legend:
Assay in all cases: log2 ratio of Biotin-Ahx-Ub-VS probe labelling (fragment/DMSO); higher = less target engagement (more negative = stronger competition), active = hit call of the paper (q ≤ 0.05, log2 ratio ≤ -1)
Conditions in all cases: compound concentration: 200 uM; treatment time: 3 h
USP9X = USP9X (UniProt Q93008)
Outline: (§1)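 Using Biotin-Ahx-Ub-VS at 0.5 µM final for 1 h, DUBs were labelled in HEK293T lysate (495 µg per sample) that had first been treated in triplicate with fragment at 200 µM or vehicle for 3 h. NeutrAvidin enrichment, LysC and trypsin digestion and diaPASEF LC-MS/MS followed. Spectronaut label-free quantities were global-median-normalised. Values are average log2 fragment/vehicle ratios by unpaired t-test, using proteins with ≥2 unique peptides.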

UniProt O00487 = target: UniProt O00487
Sequence of UniProt O00487 (O00487 whole entry): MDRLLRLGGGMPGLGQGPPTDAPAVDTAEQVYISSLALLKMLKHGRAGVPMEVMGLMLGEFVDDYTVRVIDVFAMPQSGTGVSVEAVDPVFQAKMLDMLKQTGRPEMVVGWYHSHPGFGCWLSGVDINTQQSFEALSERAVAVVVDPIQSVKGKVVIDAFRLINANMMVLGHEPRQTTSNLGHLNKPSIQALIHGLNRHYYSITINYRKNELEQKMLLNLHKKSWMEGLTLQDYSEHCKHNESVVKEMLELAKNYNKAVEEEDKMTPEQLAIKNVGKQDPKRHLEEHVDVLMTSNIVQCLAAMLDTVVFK
Outline: as §1

UniProt O00507 = target: UniProt O00507
Sequence of UniProt O00507 (O00507 whole entry): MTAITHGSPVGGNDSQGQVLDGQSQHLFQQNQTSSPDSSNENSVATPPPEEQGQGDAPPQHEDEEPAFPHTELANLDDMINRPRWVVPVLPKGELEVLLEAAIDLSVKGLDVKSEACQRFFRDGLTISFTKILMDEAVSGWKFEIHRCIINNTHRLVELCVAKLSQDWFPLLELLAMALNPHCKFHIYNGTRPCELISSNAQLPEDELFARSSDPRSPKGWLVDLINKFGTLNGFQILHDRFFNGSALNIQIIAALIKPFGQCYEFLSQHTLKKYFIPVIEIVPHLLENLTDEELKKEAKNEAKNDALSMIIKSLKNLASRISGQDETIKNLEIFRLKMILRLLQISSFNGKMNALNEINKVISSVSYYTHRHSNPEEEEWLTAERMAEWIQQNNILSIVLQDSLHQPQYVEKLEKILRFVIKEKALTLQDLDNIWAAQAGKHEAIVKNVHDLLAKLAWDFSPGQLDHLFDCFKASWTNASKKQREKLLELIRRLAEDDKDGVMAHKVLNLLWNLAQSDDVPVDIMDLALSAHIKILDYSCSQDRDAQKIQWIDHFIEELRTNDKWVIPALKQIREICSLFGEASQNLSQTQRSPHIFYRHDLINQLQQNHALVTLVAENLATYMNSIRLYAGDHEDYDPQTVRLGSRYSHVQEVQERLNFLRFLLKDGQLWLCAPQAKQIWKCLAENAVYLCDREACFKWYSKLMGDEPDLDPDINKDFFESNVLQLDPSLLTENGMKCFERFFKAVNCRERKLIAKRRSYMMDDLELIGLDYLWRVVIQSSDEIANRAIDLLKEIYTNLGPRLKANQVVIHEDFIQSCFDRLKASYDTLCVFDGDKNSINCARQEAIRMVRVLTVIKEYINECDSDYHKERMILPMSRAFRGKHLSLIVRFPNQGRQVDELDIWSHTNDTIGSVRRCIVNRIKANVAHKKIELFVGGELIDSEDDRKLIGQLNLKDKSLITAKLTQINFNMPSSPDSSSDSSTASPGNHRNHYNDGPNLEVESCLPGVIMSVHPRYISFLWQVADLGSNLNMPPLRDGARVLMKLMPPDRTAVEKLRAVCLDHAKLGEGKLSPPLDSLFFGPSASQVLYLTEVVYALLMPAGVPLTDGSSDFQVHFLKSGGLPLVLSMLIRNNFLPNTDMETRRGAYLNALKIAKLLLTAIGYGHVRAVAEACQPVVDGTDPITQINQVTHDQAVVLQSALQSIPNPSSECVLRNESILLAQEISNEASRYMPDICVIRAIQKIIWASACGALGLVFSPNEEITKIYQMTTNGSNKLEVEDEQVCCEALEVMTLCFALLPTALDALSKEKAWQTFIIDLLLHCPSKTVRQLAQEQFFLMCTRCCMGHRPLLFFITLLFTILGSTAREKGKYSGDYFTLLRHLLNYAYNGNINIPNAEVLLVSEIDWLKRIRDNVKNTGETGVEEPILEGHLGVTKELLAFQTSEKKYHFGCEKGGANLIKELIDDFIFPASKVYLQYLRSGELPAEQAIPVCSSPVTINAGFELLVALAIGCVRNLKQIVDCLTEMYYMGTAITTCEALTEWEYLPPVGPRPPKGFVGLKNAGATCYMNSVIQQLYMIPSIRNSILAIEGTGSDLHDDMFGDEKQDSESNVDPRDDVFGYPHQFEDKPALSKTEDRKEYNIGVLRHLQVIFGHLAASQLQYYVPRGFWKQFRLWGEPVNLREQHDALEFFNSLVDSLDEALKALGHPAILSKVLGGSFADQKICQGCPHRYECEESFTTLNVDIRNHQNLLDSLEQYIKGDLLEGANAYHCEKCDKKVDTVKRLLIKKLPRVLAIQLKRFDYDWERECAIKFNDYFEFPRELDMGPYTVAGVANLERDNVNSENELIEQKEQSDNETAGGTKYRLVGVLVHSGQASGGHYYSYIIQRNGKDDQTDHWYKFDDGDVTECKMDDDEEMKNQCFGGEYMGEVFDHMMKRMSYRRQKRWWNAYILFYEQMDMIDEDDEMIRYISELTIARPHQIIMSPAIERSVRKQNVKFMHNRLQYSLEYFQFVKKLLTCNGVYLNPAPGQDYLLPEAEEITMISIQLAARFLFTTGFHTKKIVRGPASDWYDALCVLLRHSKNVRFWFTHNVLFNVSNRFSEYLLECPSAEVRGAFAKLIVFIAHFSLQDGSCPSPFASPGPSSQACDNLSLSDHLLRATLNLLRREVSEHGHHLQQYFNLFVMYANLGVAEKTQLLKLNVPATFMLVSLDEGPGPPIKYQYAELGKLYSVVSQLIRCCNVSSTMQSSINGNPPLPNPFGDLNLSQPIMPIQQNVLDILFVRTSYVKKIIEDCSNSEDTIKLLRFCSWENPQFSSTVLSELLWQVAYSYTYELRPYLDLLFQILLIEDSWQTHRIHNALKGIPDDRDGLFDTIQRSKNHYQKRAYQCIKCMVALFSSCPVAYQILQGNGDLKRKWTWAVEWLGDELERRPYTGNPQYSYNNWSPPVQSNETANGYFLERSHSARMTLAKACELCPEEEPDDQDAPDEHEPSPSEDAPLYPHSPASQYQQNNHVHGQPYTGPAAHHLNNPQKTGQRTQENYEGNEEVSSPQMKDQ
Outline: as §1

UniProt P51784 = target: UniProt P51784
Sequence of UniProt P51784 (P51784 whole entry): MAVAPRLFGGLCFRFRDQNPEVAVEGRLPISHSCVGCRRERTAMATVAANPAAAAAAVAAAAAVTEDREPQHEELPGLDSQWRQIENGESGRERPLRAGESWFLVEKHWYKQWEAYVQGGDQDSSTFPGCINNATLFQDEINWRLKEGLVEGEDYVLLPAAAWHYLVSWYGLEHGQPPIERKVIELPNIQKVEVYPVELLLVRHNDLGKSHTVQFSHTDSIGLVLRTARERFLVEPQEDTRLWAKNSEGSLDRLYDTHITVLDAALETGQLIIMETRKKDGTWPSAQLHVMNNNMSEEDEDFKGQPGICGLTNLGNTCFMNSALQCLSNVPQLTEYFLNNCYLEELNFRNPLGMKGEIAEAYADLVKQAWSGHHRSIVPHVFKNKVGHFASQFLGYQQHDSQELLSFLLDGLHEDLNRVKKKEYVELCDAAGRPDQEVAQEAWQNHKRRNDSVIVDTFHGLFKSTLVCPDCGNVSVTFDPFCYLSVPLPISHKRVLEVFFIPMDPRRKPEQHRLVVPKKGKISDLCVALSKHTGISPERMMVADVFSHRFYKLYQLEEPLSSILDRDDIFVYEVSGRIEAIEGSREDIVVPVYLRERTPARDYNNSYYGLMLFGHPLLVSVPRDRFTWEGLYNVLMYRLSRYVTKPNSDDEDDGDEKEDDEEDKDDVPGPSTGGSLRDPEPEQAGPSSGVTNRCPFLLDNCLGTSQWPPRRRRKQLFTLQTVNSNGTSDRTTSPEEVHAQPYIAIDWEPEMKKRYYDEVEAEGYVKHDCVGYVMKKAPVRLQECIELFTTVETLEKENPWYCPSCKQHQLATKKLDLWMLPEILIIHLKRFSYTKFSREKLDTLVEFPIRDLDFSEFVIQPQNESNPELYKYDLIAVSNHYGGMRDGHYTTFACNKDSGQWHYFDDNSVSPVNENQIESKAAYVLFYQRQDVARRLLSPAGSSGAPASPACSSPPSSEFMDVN
Outline: as §1

UniProt Q5T2D3 = target: T1, UniProt Q5T2D3
T1 sequence (whole entry): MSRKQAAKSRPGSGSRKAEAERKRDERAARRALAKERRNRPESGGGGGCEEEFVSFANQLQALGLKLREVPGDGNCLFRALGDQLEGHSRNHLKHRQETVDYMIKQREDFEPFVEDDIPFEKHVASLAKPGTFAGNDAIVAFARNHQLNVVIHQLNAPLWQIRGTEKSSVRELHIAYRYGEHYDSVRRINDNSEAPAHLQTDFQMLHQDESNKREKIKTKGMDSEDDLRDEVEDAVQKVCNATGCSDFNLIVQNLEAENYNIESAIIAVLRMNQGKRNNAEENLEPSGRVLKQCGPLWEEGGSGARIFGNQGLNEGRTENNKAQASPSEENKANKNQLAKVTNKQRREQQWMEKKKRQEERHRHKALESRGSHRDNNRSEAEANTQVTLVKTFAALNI
Outline: as §1

UniProt Q8TE49 = target: T2, UniProt Q8TE49
T2 sequence (whole entry): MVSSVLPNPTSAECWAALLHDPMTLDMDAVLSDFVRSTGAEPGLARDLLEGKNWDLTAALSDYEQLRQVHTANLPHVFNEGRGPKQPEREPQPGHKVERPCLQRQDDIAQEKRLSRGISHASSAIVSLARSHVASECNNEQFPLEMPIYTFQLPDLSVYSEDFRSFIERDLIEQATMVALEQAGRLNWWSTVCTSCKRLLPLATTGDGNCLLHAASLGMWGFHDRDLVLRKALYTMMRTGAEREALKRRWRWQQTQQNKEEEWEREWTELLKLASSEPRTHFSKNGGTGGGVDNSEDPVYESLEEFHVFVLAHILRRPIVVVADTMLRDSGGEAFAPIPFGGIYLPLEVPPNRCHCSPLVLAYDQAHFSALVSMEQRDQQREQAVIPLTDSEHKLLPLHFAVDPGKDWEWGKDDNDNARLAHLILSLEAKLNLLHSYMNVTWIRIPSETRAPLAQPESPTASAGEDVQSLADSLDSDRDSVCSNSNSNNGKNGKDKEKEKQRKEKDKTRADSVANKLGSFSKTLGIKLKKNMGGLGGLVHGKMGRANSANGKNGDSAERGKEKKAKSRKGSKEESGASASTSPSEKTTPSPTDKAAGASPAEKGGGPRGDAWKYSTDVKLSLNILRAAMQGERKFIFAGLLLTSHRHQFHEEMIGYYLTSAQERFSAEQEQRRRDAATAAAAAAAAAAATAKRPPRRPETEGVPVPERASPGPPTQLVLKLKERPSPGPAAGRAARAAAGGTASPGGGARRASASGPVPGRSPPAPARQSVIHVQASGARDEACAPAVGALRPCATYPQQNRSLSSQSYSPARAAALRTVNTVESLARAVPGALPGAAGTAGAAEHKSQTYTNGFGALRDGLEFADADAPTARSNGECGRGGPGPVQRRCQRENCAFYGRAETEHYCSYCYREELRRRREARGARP
Outline: as §1

UniProt Q9P2H5 = target: T3, UniProt Q9P2H5
T3 sequence (whole entry): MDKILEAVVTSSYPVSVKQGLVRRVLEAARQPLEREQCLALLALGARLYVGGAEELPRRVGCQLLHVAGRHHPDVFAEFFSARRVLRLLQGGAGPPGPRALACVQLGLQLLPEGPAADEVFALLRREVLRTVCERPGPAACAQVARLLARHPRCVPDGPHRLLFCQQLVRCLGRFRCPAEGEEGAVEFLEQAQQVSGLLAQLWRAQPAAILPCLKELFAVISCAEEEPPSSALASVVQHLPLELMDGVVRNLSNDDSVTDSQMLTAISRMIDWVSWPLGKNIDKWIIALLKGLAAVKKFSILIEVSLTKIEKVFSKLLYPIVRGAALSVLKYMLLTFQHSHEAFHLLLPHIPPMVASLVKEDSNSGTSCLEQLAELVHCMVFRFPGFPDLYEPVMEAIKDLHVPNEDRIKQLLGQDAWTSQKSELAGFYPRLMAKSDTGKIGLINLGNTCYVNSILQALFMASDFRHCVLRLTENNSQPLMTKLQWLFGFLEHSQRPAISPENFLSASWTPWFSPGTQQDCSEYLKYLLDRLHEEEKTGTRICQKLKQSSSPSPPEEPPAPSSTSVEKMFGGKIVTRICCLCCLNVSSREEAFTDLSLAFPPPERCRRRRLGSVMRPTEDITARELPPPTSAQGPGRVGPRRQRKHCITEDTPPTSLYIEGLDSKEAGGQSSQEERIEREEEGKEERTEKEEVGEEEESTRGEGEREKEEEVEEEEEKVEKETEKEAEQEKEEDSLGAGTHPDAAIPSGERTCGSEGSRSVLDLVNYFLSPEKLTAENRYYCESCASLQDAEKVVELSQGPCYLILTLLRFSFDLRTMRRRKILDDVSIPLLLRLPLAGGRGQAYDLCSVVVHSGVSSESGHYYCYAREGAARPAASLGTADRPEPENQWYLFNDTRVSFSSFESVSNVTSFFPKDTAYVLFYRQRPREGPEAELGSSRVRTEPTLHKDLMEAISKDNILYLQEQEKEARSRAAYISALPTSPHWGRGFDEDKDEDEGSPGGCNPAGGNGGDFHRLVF
Outline: as §1

UniProt Q9UGI0 = target: T4, UniProt Q9UGI0
T4 sequence (whole entry): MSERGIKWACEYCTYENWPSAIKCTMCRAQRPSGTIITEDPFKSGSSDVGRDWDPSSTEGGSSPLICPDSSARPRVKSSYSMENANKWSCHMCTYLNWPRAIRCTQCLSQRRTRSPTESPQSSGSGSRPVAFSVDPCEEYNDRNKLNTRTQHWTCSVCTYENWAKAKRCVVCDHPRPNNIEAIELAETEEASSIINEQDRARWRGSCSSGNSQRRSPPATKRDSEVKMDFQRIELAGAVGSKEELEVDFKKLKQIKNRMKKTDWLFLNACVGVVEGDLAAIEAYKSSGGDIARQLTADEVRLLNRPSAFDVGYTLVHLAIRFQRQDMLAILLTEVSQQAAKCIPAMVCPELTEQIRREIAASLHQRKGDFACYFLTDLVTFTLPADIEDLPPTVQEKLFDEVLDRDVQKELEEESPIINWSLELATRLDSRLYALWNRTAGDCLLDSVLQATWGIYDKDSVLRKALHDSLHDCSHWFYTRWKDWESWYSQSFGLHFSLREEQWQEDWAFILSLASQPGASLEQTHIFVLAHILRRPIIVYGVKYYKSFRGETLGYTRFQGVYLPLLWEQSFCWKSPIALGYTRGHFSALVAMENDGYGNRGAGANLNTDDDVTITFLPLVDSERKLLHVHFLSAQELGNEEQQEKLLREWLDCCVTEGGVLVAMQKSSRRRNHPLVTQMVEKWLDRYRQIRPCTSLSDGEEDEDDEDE
Outline: as §1

YOD1 = target: T5, YOD1 (UniProt Q5VVQ6)
T5 sequence (whole entry): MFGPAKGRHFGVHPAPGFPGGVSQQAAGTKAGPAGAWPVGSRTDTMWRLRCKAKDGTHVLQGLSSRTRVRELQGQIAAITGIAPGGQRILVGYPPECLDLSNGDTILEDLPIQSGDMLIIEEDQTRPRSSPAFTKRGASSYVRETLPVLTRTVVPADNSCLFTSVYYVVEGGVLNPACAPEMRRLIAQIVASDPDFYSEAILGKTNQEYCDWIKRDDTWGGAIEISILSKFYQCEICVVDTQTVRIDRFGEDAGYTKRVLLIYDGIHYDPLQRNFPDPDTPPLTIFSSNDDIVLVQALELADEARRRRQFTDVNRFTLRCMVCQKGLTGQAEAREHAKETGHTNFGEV
Outline: as §1

Measured: log2 ratio of Biotin-Ahx-Ub-VS probe labelling

CC(NC(=O)CCl)c1noc(Cc2ccccc2)n1 (centres undefined)
inactive: USP9X -0.262 | UniProt O00487 -0.231 | UniProt O00507 -0.447 | UniProt P51784 -0.0798 | UniProt Q5T2D3 -0.347 | UniProt Q8TE49 -0.443 | UniProt Q9P2H5 -0.534 | UniProt Q9UGI0 -0.904 | YOD1 -0.247
